{"source": "the supplement of paper PMC8728848", "assay_in_all_cases": "glycan array binding signal (z-score within array); higher = stronger binding", "settings_in_all_cases": "glycan notation: IUPAC condensed, linker removed", "key": {"Neu5Ac(a2-3)GalNAc": {"target": "Neu5Ac(a2-3)GalNAc", "summary_of_the_method": "(§1)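 Arrays were curated from the Consortium for Functional Glycomics database, 3228 in total, and kept only where the protein sequence was available. Binding is expressed as a within-array Z-score. This score was averaged across arrays of the same protein sequence at different concentrations or buffers and across linkers, and negative values can be read as non-binding.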"}, "[1]": {"target": "Neu5Ac(a2-3)[Neu5Ac(a2-6)]GalNAc", "summary_of_the_method": "as §1"}, "[2]": {"target": "Neu5Ac(a2-6)Gal(b1-4)GlcNAc(b1-2)Man(a1-6)[GlcNAc(b1-2)Man(a1-3)]Man(b1-4)GlcNAc(b1-4)GlcNAc", "summary_of_the_method": "as §1"}, "[3]": {"target": "Neu5Ac(a2-8)Neu5Ac(a2-3)[GalNAc(b1-4)]Gal(b1-4)Glc", "summary_of_the_method": "as §1"}, "[4]": {"target": "Neu5Ac(a2-8)Neu5Ac(a2-8)Neu5Ac", "summary_of_the_method": "as §1"}, "[5]": {"target": "Fuc(a1-2)Gal(b1-3)GlcNAc(b1-2)Man(a1-3)[Fuc(a1-2)Gal(b1-3)GlcNAc(b1-2)Man(a1-6)]Man(b1-4)GlcNAc(b1-4)[Fuc(a1-6)]GlcNAc", "summary_of_the_method": "as §1"}, "[6]": {"target": "Fuc(a1-2)Gal(b1-3)[Fuc(a1-4)]GlcNAc", "summary_of_the_method": "as §1"}, "[7]": {"target": "Fuc(a1-2)Gal(b1-3)[Fuc(a1-4)]GlcNAc(b1-2)Man(a1-3)[Fuc(a1-2)Gal(b1-3)[Fuc(a1-4)]GlcNAc(b1-2)Man(a1-3)]Man(b1-4)GlcNAc(b1-4)GlcNAc", "summary_of_the_method": "as §1"}, "[8]": {"target": "Fuc(a1-2)Gal(b1-3)[Fuc(a1-4)]GlcNAc(b1-2)Man(a1-3)[Fuc(a1-2)Gal(b1-3)[Fuc(a1-4)]GlcNAc(b1-2)Man(a1-6)]Man(b1-4)GlcNAc(b1-4)[Fuc(a1-6)]GlcNAc(b1-4)[Fuc(a1-6)]GlcNAc", "summary_of_the_method": "as §1"}, "[9]": {"target": "Fuc(a1-2)Gal(b1-4)GlcNAc(b1-2)Man(a1-3)[Fuc(a1-2)Gal(b1-4)GlcNAc(b1-2)Man(a1-6)]Man(b1-4)GlcNAc(b1-4)[Fuc(a1-6)]GlcNAc", "summary_of_the_method": "as §1"}, "[10]": {"target": "Fuc(a1-2)Gal(b1-4)GlcNAc(b1-3)Gal(b1-4)GlcNAc(b1-2)Man(a1-3)[Fuc(a1-2)Gal(b1-4)GlcNAc(b1-3)Gal(b1-4)GlcNAc(b1-2)Man(a1-6)]Man(b1-4)GlcNAc(b1-4)GlcNAc", "summary_of_the_method": "as §1"}, "[11]": {"target": "Fuc(a1-2)Gal(b1-4)[Fuc(a1-3)]GlcNAc", "summary_of_the_method": "as §1"}, "[12]": {"target": "Fuc(a1-2)Gal3S(b1-4)GlcNAc", "summary_of_the_method": "as §1"}, "[13]": {"target": "Fuc(a1-2)Gal6S(b1-3)GlcNAc6S", "summary_of_the_method": "as §1"}, "[14]": {"target": "Fuc(a1-2)Gal6S(b1-4)Glc6S", "summary_of_the_method": "as §1"}, "[15]": {"target": "Fuc(a1-2)[GalNAc(a1-3)]Gal(b1-3)GalNAc(a1-3)[Fuc(a1-2)]Gal(b1-4)GlcNAc", "summary_of_the_method": "as §1"}, "[16]": {"target": "Fuc(a1-2)[GalNAc(a1-3)]Gal(b1-3)GalNAc(b1-3)Gal(a1-4)Gal(b1-4)Glc", "summary_of_the_method": "as §1"}, "[17]": {"target": "Fuc(a1-3)[Gal(b1-4)]GlcNAc(b1-6)GalNAc", "summary_of_the_method": "as §1"}, "[18]": {"target": "Fuc(a1-3)[Gal(b1-4)]GlcNAc6S", "summary_of_the_method": "as §1"}, "Gal(a1-2)Gal": {"target": "Gal(a1-2)Gal", "summary_of_the_method": "as §1"}, "[19]": {"target": "Gal(a1-3)Gal(b1-3)GlcNAc(b1-2)Man(a1-3)[Gal(a1-3)Gal(b1-3)GlcNAc(b1-2)Man(a1-6)]Man(b1-4)GlcNAc(b1-4)GlcNAc", "summary_of_the_method": "as §1"}, "[20]": {"target": "Gal(a1-3)Gal(b1-3)GlcNAc(b1-6)GalNAc", "summary_of_the_method": "as §1"}, "[21]": {"target": "Gal(a1-3)Gal(b1-4)[Fuc(a1-3)]GlcNAc(b1-2)Man(a1-3)[Gal(a1-3)Gal(b1-4)[Fuc(a1-3)]GlcNAc(b1-2)Man(a1-6)]Man(b1-4)GlcNAc(b1-4)GlcNAc", "summary_of_the_method": "as §1"}, "[22]": {"target": "Gal(a1-4)Gal(b1-3)GlcNAc(b1-2)Man(a1-3)[Gal(a1-4)Gal(b1-3)GlcNAc(b1-2)Man(a1-6)]Man(b1-4)GlcNAc(b1-4)GlcNAc", "summary_of_the_method": "as §1"}, "[23]": {"target": "Gal(a1-4)Gal(b1-4)GlcNAc(b1-3)Gal(b1-4)Glc", "summary_of_the_method": "as §1"}, "[24]": {"target": "Gal(b1-3)[Fuc(a1-4)]GlcNAc(b1-2)Man(a1-3)[Gal(b1-3)[Fuc(a1-4)]GlcNAc(b1-2)Man(a1-6)]Man(b1-4)GlcNAc(b1-4)[Fuc(a1-6)]GlcNAc", "summary_of_the_method": "as §1"}, "[25]": {"target": "Gal(b1-3)[Neu5Ac(b2-6)]GalNAc", "summary_of_the_method": "as §1"}, "[26]": {"target": "Gal(b1-4)GlcNAc(b1-2)Man(a1-3)[Gal(b1-4)GlcNAc(b1-2)Man(a1-6)][GlcNAc(b1-4)]Man(b1-4)GlcNAc(b1-4)[Fuc(a1-6)]GlcNAc", "summary_of_the_method": "as §1"}, "[27]": {"target": "Gal(b1-4)GlcNAc(b1-2)[Gal(b1-4)GlcNAc(b1-6)]Man(a1-6)[Gal(b1-4)GlcNAc(b1-2)Man(a1-3)]Man(b1-4)GlcNAc(b1-4)GlcNAc", "summary_of_the_method": "as §1"}, "[28]": {"target": "Gal(b1-4)GlcNAc(b1-3)Gal(b1-3)GalNAc", "summary_of_the_method": "as §1"}, "Gal3S(b1-4)Glc6S": {"target": "Gal3S(b1-4)Glc6S", "summary_of_the_method": "as §1"}, "Gal3S6S(b1-4)GlcNAc6S": {"target": "Gal3S6S(b1-4)GlcNAc6S", "summary_of_the_method": "as §1"}, "GalNAc(b1-4)Gal(b1-4)Glc": {"target": "GalNAc(b1-4)Gal(b1-4)Glc", "summary_of_the_method": "as §1"}, "[29]": {"target": "GalNAc(b1-4)GlcNAc(b1-2)Man(a1-3)[GalNAc(b1-4)GlcNAc(b1-2)Man(a1-6)]Man(b1-4)GlcNAc(b1-4)GlcNAc", "summary_of_the_method": "as §1"}, "[30]": {"target": "Glc(a1-6)Glc(a1-6)Glc(a1-6)Glc", "summary_of_the_method": "as §1"}}, "note": "The full list was thinned out, with the strongest signals kept by preference.", "data": [{"binder": "AAL (Aleuria aurantia), P18891 (protein) PTEFLYTSKIAAISWAATGGRQQRVYFQDLNGKIREAQRGGDNPWTGGSSQNVIGEAKLFSPLAAVTWKSAQGIQIRVYCVNKDNILSEFVYDGSKWITGQLGSVGVKVGSNSKLAALQWGGSESAPPNIRVYYQKSNGSGSSIHEYVWSGKWTAGASFGSTVPGTGIGATAIGPGRLRIYYQATDNKIREHCWDSNSWYVGGFSASASAGVSIAAISWGSTPNIRVYWQKGREELYEAAYGGSWNTPGQIKDASRPTPSLPDTFIAANSSGNIDISVFFQASGVSLQQWQWISGKGWSIGAVVPTGTPAGW", "values": [{"measurement": "glycan array binding signal (z-score)", "setting": "Neu5Ac(a2-3)GalNAc", "result": -0.531}, {"measurement": "glycan array binding signal (z-score)", "setting": "[1]", "result": -0.551}, {"measurement": "glycan array binding signal (z-score)", "setting": "[2]", "result": -0.423}, {"measurement": "glycan array binding signal (z-score)", "setting": "[3]", "result": -0.499}, {"measurement": "glycan array binding signal (z-score)", "setting": "[4]", "result": -0.526}]}, {"binder": "OGAA (protein) MVQKESQATLEERESELSSNPAASAGASLEPPAAPAPGEDNPAGAGGAAVAGAAGGARRFLCGVVEGFYGRPWVMEQRKELFRRLQKWELNTYLYAPKDDYKHRMFWREMYSVEEAEQLMTLISAAREYEIEFIYAISPGLDITFSNPKEVSTLKRKLDQVSQFGCRSFALLFADIDHNMCAADKEVFSSFAHAQVSITNEIYQYLGEPETFLFCPTEYCGTFCYPNVSQSPYLRTVGEKLLPGIEVLWTGPKVVSKEIPVESIEEVSKIIKRAPVIWDNIHANDYDQKRLFLGPYKGRSTELIPRLKGVLTNPNCEFEANYVAIHTLATWYKSNMNGVRKDVVMTDSEDSTVSIQIKLENEGSDEDIETDVLYSPQMALKLALTEWLQEFGVPHQY", "values": [{"measurement": "glycan array binding signal (z-score)", "setting": "[5]", "result": 0.026}, {"measurement": "glycan array binding signal (z-score)", "setting": "[6]", "result": -0.076}, {"measurement": "glycan array binding signal (z-score)", "setting": "[7]", "result": 0.285}, {"measurement": "glycan array binding signal (z-score)", "setting": "[8]", "result": 0.251}, {"measurement": "glycan array binding signal (z-score)", "setting": "[9]", "result": 0.206}, {"measurement": "glycan array binding signal (z-score)", "setting": "[10]", "result": 0.006}, {"measurement": "glycan array binding signal (z-score)", "setting": "[11]", "result": -0.07}, {"measurement": "glycan array binding signal (z-score)", "setting": "[12]", "result": -0.06}, {"measurement": "glycan array binding signal (z-score)", "setting": "[13]", "result": 1.74}, {"measurement": "glycan array binding signal (z-score)", "setting": "[14]", "result": 0.205}, {"measurement": "glycan array binding signal (z-score)", "setting": "[15]", "result": 22.9}, {"measurement": "glycan array binding signal (z-score)", "setting": "[16]", "result": 8.04}, {"measurement": "glycan array binding signal (z-score)", "setting": "[17]", "result": 0.242}, {"measurement": "glycan array binding signal (z-score)", "setting": "[18]", "result": -0.107}, {"measurement": "glycan array binding signal (z-score)", "setting": "Gal(a1-2)Gal", "result": 0.002}, {"measurement": "glycan array binding signal (z-score)", "setting": "[19]", "result": 0.031}, {"measurement": "glycan array binding signal (z-score)", "setting": "[20]", "result": -0.107}, {"measurement": "glycan array binding signal (z-score)", "setting": "[21]", "result": 0.644}, {"measurement": "glycan array binding signal (z-score)", "setting": "[22]", "result": -0.007}, {"measurement": "glycan array binding signal (z-score)", "setting": "[23]", "result": -0.098}, {"measurement": "glycan array binding signal (z-score)", "setting": "[24]", "result": 0.357}, {"measurement": "glycan array binding signal (z-score)", "setting": "[25]", "result": -0.096}, {"measurement": "glycan array binding signal (z-score)", "setting": "[26]", "result": -0.009}, {"measurement": "glycan array binding signal (z-score)", "setting": "[27]", "result": -0.08}, {"measurement": "glycan array binding signal (z-score)", "setting": "[28]", "result": -0.11}, {"measurement": "glycan array binding signal (z-score)", "setting": "Gal3S(b1-4)Glc6S", "result": -0.088}, {"measurement": "glycan array binding signal (z-score)", "setting": "Gal3S6S(b1-4)GlcNAc6S", "result": -0.045}, {"measurement": "glycan array binding signal (z-score)", "setting": "GalNAc(b1-4)Gal(b1-4)Glc", "result": -0.096}, {"measurement": "glycan array binding signal (z-score)", "setting": "[29]", "result": -0.075}, {"measurement": "glycan array binding signal (z-score)", "setting": "[30]", "result": -0.081}]}]}
